High-throughput results: PubChem BioAssay, Broad Institute
Compounds with a hit are over-represented: about 2.5% of the library has one in this group of screens.
p53 mut binder: binds human mutant p53 on microarray. small molecule microarray binding, anti-GST fluorescence. calls only. actives 0.4% (n = 17,000). AID 624136;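 active = compounds whose four printed spots each glow above background more than chance allows, each with a p-value under 7%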
Myc binder: c-Myc (human) binding; P01106; small molecule microarray, His-c-Myc binding, anti-His fluorescence; calls only; actives 1.5% (n = 17,000);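 active = spot fluorescence over background with P-value below 7% in all four replicate spots, showing protein binding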;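 note: score is binary with 100 for all four spots passing and 0 otherwise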
STAT3 SMM: binds human STAT3 on microarray | AID 624138 | calls only | Small molecule microarray, His-STAT3 binding, anti-His fluorescence | actives 0.2% (n = 17,000) | P40763;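 active = compounds whose four printed spots each show fluorescence over background unusually high for their array block, chance value under 7%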
NFkB binder: NF-kappa-B p105 (human) binding | calls only | Small molecule microarray, anti-His fluorescence binding | P19838 | AID 624139 | actives 1.3% (n = 17,000);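 active = spot fluorescence over background significantly raised, with a chance value under 7% in all four replicate spots of the compound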;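 note: probe protein is his-tagged human p50 processed subunit at 1 µg/ml; raw spot fluorescence signals with no normalization applied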
* hit, by the source's call; i = inactive; + = active, no number.

SMILES | p53 mut binder | Myc binder | STAT3 SMM | NFkB binder
CNCC(O)c1ccc(O)c(OC)c1 (stereo not drawn) | i | i | i | i
O=C(O)C1C2CCC(O2)C1C(=O)NCCc1ccccc1 (stereo not drawn) | i | + | i | i
COC1CC(OC2CCC3(C)C(CCC4(O)C3CC(OC(=O)c3ccccc3)C3(C)C(O)(C(C)=O)CCC43O)C2)OC(C)C1OC1CC(OC)C(OC2OC(C)C(O)C(OC)C2O)C(C)O1 (stereo not drawn) | i | + | i | +
O=C1/C(=C/c2ccccc2)C[C@@]2(O)C3Cc4ccc(O)c5c4[C@@]2(CCN3CC2CC2)[C@H]1O5 | i | i | i | i
